Compound activity as filed in PubChem BioAssay.
A selection: hits, their analogues and other compounds. The true share with any hit is near 2.8%.
PAX8 inh HTS – PAX8 transcriptional activity inhibition. RMG-I TPO-luciferase reporter, SteadyGlo, 24 h. hit rate 1.2% among 360,000. inhibition, % at 12.6 µM. AID 652154;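 active = mean replicate inhibition at least 60% with every replicate also reaching 60%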;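 note: luciferase light reporting Pax8 driven TPO promoter activity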
EBV LMP1 NFkB – inhibitors of Epstein-Barr LMP1-induced NF-kappaB reporter; LMP1-induced NF-kappaB luciferase reporter cells, luminescence; inhibition, % at 12.5 µM; hit rate 0.69% among 350,000; AID 504558; in the data active = inhibition above about 41%
HIV Env fusion – HIV envelope-mediated fusion inhibition; hit rate 1.1% among 360,000; HeLa-JRFL Env/CEM21 cell fusion, luciferase; AID 651610; inhibition, % at 12.3 µM;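 active = mean replicate inhibition score of at least 50 and every replicate individually at or above 50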
Shn3 inh set2 – inhibitors of Schnurri-3 3'UTR reporter in osteoblasts; Clone20 osteoblast Shn3 3'UTR firefly luciferase, 24 h; inhibition, % at 12.5 µM; hit rate 0.52% among 360,000; AID 588674;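 active = mean inhibition of at least 75% with every replicate also reaching 75%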
NSD2 inh – inhibitors of human histone methyltransferase NSD2. O96028. NSD2 peptide methylation, AlphaScreen, 120 min. inhibition, % at 12.5 µM. hit rate 0.54% among 310,000. AID 743445; in the data active = inhibition above about 50%
N-glyco inh – N-linked glycosylation inhibition; D54 ERlucT glycosylation luciferase reporter, 24 h; percent of 100 nM tunicamycin response; reporter increase, % at 12.5 µM; hit rate 0.23% among 360,000;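 active = mean luciferase reporter signal, scaled so untreated is 0 and the glycosylation-blocking control 100, at or above a set limit in every replicate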;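 note: luciferase carries N-glycosylation sites so blocking glycosylation raises the light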
A number is an active result; . = inactive; ? = inconclusive; / = no result shown; [ ] = dose if it differs, or a comment.

SMILES	PAX8 inh HTS	EBV LMP1 NFkB	HIV Env fusion	Shn3 inh set2	NSD2 inh	N-glyco inh
COc1ccc(-c2csc(NC(=O)c3ccccc3NS(=O)(=O)c3ccc(F)c(F)c3)n2)cc1	97.0	?	.	.	/	.
COc1ccc(CCNc2cc(N3CCN(C(=O)c4ccccc4F)CC3)ccc2[N+](=O)[O-])cc1OC	/	.	/	88	.	.
COc1ccc(OC(=O)N(C)C[C@H]2OCc3cn(nn3)CCCC(=O)N([C@@H](C)CO)C[C@@H]2C)cc1	.	/	.	/	/	/
C[C@H]1CN([C@@H](C)CO)C(=O)Cc2cc(NC(=O)CCC(F)(F)F)ccc2O[C@H]1CN(C)S(=O)(=O)c1ccc(Cl)cc1	?	.	.	.	/	32.4
C[C@H]1CN([C@@H](C)CO)C(=O)c2cc(-c3cccnc3)cnc2O[C@H]1CN(C)C(=O)Cc1cccnc1	/	/	.	/	/	/
O=[N+]([O-])c1cccnc1C1OCCO1	.	.	.	.	.	.
CC1(C(=O)Nc2ccc3c(c2)OCCO3)CCN1Cc1csc2ccccc12 (stereo not drawn)	.	/	.	.	.	.
C[C@@H]1CN([C@@H](C)CO)C(=O)c2cccc(NC(=O)Nc3ccc(F)cc3)c2O[C@@H]1CN(C)Cc1ccc(-c2ccccc2)cc1	/	/	.	/	/	/
CC(C)C[C@@]12C(=O)N(c3cccc(F)c3)C(=O)N1[C@H](c1ccc(Br)cc1)[C@@H]1C(=O)N(C(C)(C)C)C(=O)[C@@H]12	.	.	69	.	/	.
CC(=O)N1CC2(C1)[C@H](c1ccccc1)[C@@H](CO)N2S(=O)(=O)c1ccccc1	.	/	/	/	/	/
C[C@@H]1CN([C@H](C)CO)C(=O)c2cccc(NS(=O)(=O)c3ccccc3)c2O[C@@H]1CN(C)Cc1ccc(Cl)c(Cl)c1	.	/	81[16.7 µM]	/	/	/
COCC(=O)Nc1ccc2c(c1)C(=O)N(C)C[C@@H](OC)[C@H](C)CN(C(C)=O)[C@H](C)CO2	/	/	85[16.7 µM]	/	/	/
CN(C)S(=O)(=O)c1ccc(N2CCCC2)c(C(=O)Nc2nc(-c3ccc(F)c(F)c3)cs2)c1	.	.	.	.	.	.
CC(C)(C)N1C(=O)[C@H]2[C@@H](c3ccc(Br)cc3)N3C(=O)N(c4cccc(Br)c4)C(=O)[C@@]3(Cc3ccccc3)[C@H]2C1=O	/	.	/	.	/	.
CCC(NC(C)C)C(O)c1ccc(O)c2[nH]c(=O)ccc12 (stereo not drawn)	/	74	/	.	/	.
CCn1c(C)cc(C(=O)CN2C(=O)c3ccccc3S2(=O)=O)c1C	.	73.1	98.5	.	.	.
CCOC(=O)C1CCN(S(=O)(=O)c2cccc3nonc23)CC1	.	.	.	.	.	.
O=C(COc1cccc(-n2cnnn2)c1)N1CCOCC1	.	.	.	.	.	.
CC(=O)c1ccc(-n2nnnc2SCC(=O)N2CCc3ccccc3C2)cc1	/	49.4	/	.	/	.
O=C(NCc1ccccc1)c1noc2c1CCCCC2	/	.	.	.	.	.
C=C1CC(Cn2cc(Br)c(=O)[nH]c2=O)(c2ccc(-c3ccccc3)cc2)OC1=O (stereo not drawn)	99	.	.	95	.	.
CC(C)c1ccc(Oc2cccc3c2S(=O)(=O)N(C2CCCC2)CC(COCc2ccccc2)O3)cc1 (stereo not drawn)	.	.	/	86.5	/	.
CNC[C@@H]1OCCCC[C@@H](C)Oc2ccc(NC(=O)Nc3c(C)noc3C)cc2C(=O)N([C@H](C)CO)C[C@@H]1C	.	/	.	/	/	/
CCOC(=O)c1c(NC(=O)C(=O)N/N=C/c2ccccc2OC)sc2c1CCCCC2	.	.	.	.	.	.
CCN(CC)S(=O)(=O)c1cc(NC(=O)C(=O)c2c(-c3ccccc3)cc3ccccn23)ccc1C	/	.	77	.	.	.
SMILES	PAX8 inh HTS	EBV LMP1 NFkB	HIV Env fusion	Shn3 inh set2	NSD2 inh	N-glyco inh
C[C@H](NC(=O)C[C@@H]1CC[C@H](NC(=O)c2cccnc2)[C@@H](CO)O1)c1ccccc1	.	/	.	/	/	/
O=C(C[C@@H]1C[C@@H]2c3cc(NC(=O)Nc4ccccc4)ccc3O[C@@H]2[C@H](CO)O1)NCC(F)(F)F	.	/	/	/	/	/
Cc1noc(C)c1NC(=O)Nc1ccc2c(c1)C(=O)N([C@@H](C)CO)C[C@@H](C)[C@H](CN(C)C)OCCCC[C@H](C)O2	.	/	.	/	/	/
O=C(Nc1ccc(F)cc1)Nc1ccc(N2CCCC2)c(S(=O)(=O)Nc2ccccc2Cl)c1	88.1	.	.	.	.	.
Cc1ccc(S(=O)(=O)Nc2cccc3c2O[C@H](CN(C)S(=O)(=O)c2cn(C)cn2)[C@@H](C)CN([C@@H](C)CO)C3=O)cc1	.	/	.	/	/	/
CCC(=O)N1C[C@@H](C)[C@H](OC)CN(C)C(=O)c2cc(NC(=O)C3CCCCC3)ccc2OC[C@@H]1C	.	/	/	/	/	/
C[C@H]1CN([C@@H](C)CO)C(=O)Cc2cc(NC(=O)CCC(F)(F)F)ccc2O[C@H]1CN(C)S(=O)(=O)c1ccc(F)cc1	.	.	/	.	/	40.0
